High-throughput results deposited in PubChem BioAssay by National Center for Advancing Translational Sciences (NCATS).
The list is not random: actives were taken first. Their share in the collection is about 2.9%.
SNCA expr inh = inhibitors of alpha-synuclein (SNCA) gene expression. HEK-293 SNCA-luciferase knock-in, luminescence, 24 h. Potency, µM (titrated, usually from 57.2 µM), inactives show at the top dose activity change, negative = inhibition, most hits filed as inhibitors. 140,000 compounds, 0.17% hits. AID 1671194;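 note: potency is the fitted concentration of half-maximal effect; plate controls were DMSO cells for no effect and cell-free wells for full effect; nearly all actives have a fitted effect of over 45% in size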
KDM5B inhibitor = blocks human KDM5B histone demethylase activity. Q9UGL1. 220,000 compounds, 2.6% hits. AID 1347165. KDM5B demethylase, FDH-coupled NADH fluorescence (FDH is formaldehyde dehydrogenase). Potency, µM (doses to about 57.7 µM), most hits filed as inhibitors; note: potency is the fitted concentration of half-maximal effect; 0% is about no effect; nearly all actives have a fitted effect of over 70% in size
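Here, H3K4me3 peptide (12.5 µM in substrate mix) is demethylated by KDM5BΔAP, 200 nM final, after 10 min compound exposure. Formaldehyde product is coupled through FDH (0.25 U/mL in mix) to NADH fluorescence; 30-min ΔRFU feeds dose-response curves.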
IP6K1 inhibitor = inhibitors of human IP6K1 | IP6K1 kinase, ADP-Glo luminescence, 2 h; stronger effect = lower value | activity change, % (series mostly up to about 58 µM) | 140,000 compounds, 0.81% hits | AID 1645851; in the data active = activity change below about -25%; note: % is set by controls: 0 for no effect and ±100 for the full control effect
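ADP-Glo luminescence measures ADP made by human IP6K1 during a 2 h RT reaction with ATP/IP6 (mix at 1.3 mM/130 uM); top library doses 57.5 and 19.1 uM final.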
SNCA viab count = counter-screen for SNCA expression inhibitors: cell viability. HEK-293-SNCA-luc viability, GF-AFC fluorescence, 24 h. Potency, µM (series often up to 57.1 µM), inactives show at the highest dose activity change, negative = cytotoxicity, hits mostly cytotoxic. 150,000 compounds, 0.12% hits. AID 1671193;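 note: potency is the fitted concentration of half-maximal effect; 0% = DMSO-treated cells and -100% = medium-only wells without cells; nearly all actives have a fitted effect of over 30% in size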
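Cytotoxicity counterscreen: after 24 h compound treatment of genome-edited SNCA-luciferase HEK-293 cells, live-cell protease substrate GF-AFC read by fluorescence after 30 min; activity scaled between DMSO (0%) and medium-only (-100%), curves Hill-fitted.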
* = called active by the depositor; [ ] = dose if it differs, or a comment. Unless noted, calls come from the whole dose curve; as a rule, active = well fitted curve in the direction sought with a large enough effect; inconclusive = small, poorly fitted or top-dose-only effect, or another doubt; inactive = no such curve, though single readings can be large; an effect the other way counts as inactive or inconclusive.

How did COc1ccccc1C(=O)NC1CCN(c2nnc3ccccn23)CC1 do in these assays?
SNCA expr inh: -5%; KDM5B inhibitor: 28µM*; IP6K1 inhibitor: 14; SNCA viab count: -17%

How did CCc1noc(-c2ccn3c(CNC(=O)CCC4CCCC4)nnc3c2)n1 do in these assays?
SNCA expr inh: 7%; KDM5B inhibitor: 4.5µM*; IP6K1 inhibitor: 15; SNCA viab count: -7%

How did Cc1cccc(-c2nc3cnccn3c2NCCC(=O)NCc2ccc3c(c2)OCO3)c1 do in these assays?
SNCA expr inh: 4%; KDM5B inhibitor: 28µM*; IP6K1 inhibitor: 7; SNCA viab count: inconclusive

What do the screens show for `COc1ccc(-c2c(C)[nH]n3c(=O)c(Cl)c(C)nc23)cc1`?
KDM5B inhibitor: inactive

How did O=C(CCc1nc2cccnc2n1-c1ccccc1)Nc1ccc(Cl)c(Cl)c1 do in these assays?
SNCA expr inh: 7.1µM*; KDM5B inhibitor: inactive; IP6K1 inhibitor: -7; SNCA viab count: -29%

How did C=CCN(Cc1nc(-c2ccccc2)no1)C(=O)c1ccoc1C do in these assays?
KDM5B inhibitor: inactive

Results for COc1ccc(C(=O)N2CCc3nc(C4CC4)nc(-c4ccc(OC)cc4)c3C2)cc1 ?
SNCA expr inh: -13%; KDM5B inhibitor: inactive; IP6K1 inhibitor: -11; SNCA viab count: -21%

What do the screens show for `O=C1NC2(CCN(Cc3ccc(OC(F)(F)F)cc3)C2)COc2ccccc21` (stereo not drawn)?
SNCA expr inh: -5%; KDM5B inhibitor: 22µM*; IP6K1 inhibitor: 5; SNCA viab count: 1%

Results for COc1ccc(CNC(=O)c2sccc2-c2ccccc2)cc1OC ?
KDM5B inhibitor: inactive

Results for O=C(Nc1ccc2cn[nH]c2c1)c1ccc2c(c1)OCCN(c1ccccc1)C2 ?
SNCA expr inh: 8%[87.6 µM]; KDM5B inhibitor: 32µM*; IP6K1 inhibitor: 6; SNCA viab count: inconclusive

What do the screens show for `Cc1nc2scc(CC(=O)NCCC(C)C)n2c(=O)c1-c1cc(C)n(-c2ccc(F)cc2)n1`?
SNCA expr inh: -17%; KDM5B inhibitor: 28µM*; IP6K1 inhibitor: -5; SNCA viab count: -7%

What do the screens show for `CCCOc1ccccc1C(=O)N1CCc2onc(-c3ccccc3)c2C1`?
SNCA expr inh: 7%; KDM5B inhibitor: inactive; IP6K1 inhibitor: 0; SNCA viab count: -14%

Results for Oc1ccccc1CN1CCNc2cnc(Nc3ccccc3)cc2C1 ?
SNCA expr inh: inconclusive; KDM5B inhibitor: 22µM*; IP6K1 inhibitor: -16; SNCA viab count: -18%[87.6 µM]

Results for O=C(Cc1ccc(F)cc1)N1CCN(C(=O)c2nnn3c2COC(c2ccccc2)C3)CC1 (stereo not drawn) ?
SNCA expr inh: 58%; KDM5B inhibitor: inactive; IP6K1 inhibitor: 15; SNCA viab count: 1%

Results for COc1ccc(NC(=O)O[C@@H]2CO[C@H]3[C@@H]2OC[C@@H]3NC(=S)Nc2ccc(Cl)cc2)cc1 ?
SNCA expr inh: 8%; KDM5B inhibitor: inactive; IP6K1 inhibitor: 2; SNCA viab count: -9%

How did CN(C)C[C@@H]1CN(c2ccccn2)C[C@H]1NC(=O)c1ccoc1 do in these assays?
SNCA expr inh: 0%; KDM5B inhibitor: 28µM*; IP6K1 inhibitor: 9; SNCA viab count: 1%

Results for C=C(Br)CN1CCOCC1 ?
KDM5B inhibitor: inactive

How did NC(=O)[C@H](Cc1cccs1)NC(=O)[C@@H]1[C@@H](NC(=O)Nc2ccc(F)cc2F)CCN1C(=O)c1cnccn1 do in these assays?
SNCA expr inh: -16%; KDM5B inhibitor: inactive; IP6K1 inhibitor: 4; SNCA viab count: 1%

How did O=S(=O)(c1ccccc1C(F)(F)F)N1CCC(C2CCNC2)CC1 (stereo not drawn) do in these assays?
SNCA expr inh: inconclusive; KDM5B inhibitor: inactive; IP6K1 inhibitor: 19; SNCA viab count: 2%[12.5 µM]

How did Cn1c(C(=O)NCc2ccoc2)nc2nc(-c3ccccc3)c(Cl)cc21 do in these assays?
SNCA expr inh: 7%[87.6 µM]; KDM5B inhibitor: 35µM*; IP6K1 inhibitor: -3; SNCA viab count: 2%[87.6 µM]

Results for CCc1c(C)sc2nc(N(CC)CCO)n3nc(-c4ccccc4)nc3c12 ?
KDM5B inhibitor: inactive

Results for O=C(NCC1Cn2cccc2CN1Cc1ccccc1)NC1CCCCC1 (stereo not drawn) ?
SNCA expr inh: -2%; KDM5B inhibitor: 28µM*; IP6K1 inhibitor: 7; SNCA viab count: 11%

How did COc1ccc(CN2CCNc3cc(Nc4cccnc4)ncc3C2)cc1O do in these assays?
SNCA expr inh: 17%[87.6 µM]; KDM5B inhibitor: inactive; IP6K1 inhibitor: -21; SNCA viab count: -22%[87.6 µM]

What do the screens show for `Cc1cc(C[C@@H]2COC[C@@H]2NC(=O)c2cnn3cc(CCO)cnc23)on1`?
SNCA expr inh: -12%; KDM5B inhibitor: 28µM*; IP6K1 inhibitor: -8; SNCA viab count: 3%

How did CCCSc1nc2c(c(=O)[nH]1)C(C(=O)Nc1ccccc1F)CC(=O)N2 (stereo not drawn) do in these assays?
KDM5B inhibitor: inactive

How did O=C(NCC1Cn2cccc2CN1Cc1ccccc1)c1ccc2cc[nH]c2c1 (stereo not drawn) do in these assays?
SNCA expr inh: 29%; KDM5B inhibitor: 25µM*; IP6K1 inhibitor: -2; SNCA viab count: 2%

How did O=C(CCc1ccccc1)N1CCCC2(C1)Nc1cccnc1NC2=NC1CCCC1 (stereo not drawn) do in these assays?
SNCA expr inh: 19%; KDM5B inhibitor: 25µM*; IP6K1 inhibitor: 2; SNCA viab count: -22%

How did Cc1ccc(-c2cc(C(=O)NC3CCCCC3)c3ccccc3n2)cc1 do in these assays?
KDM5B inhibitor: inactive

Results for CC(Sc1nc(CN2CCOCC2)nc2ccccc12)C(=O)c1cccc(Cl)c1 (stereo not drawn) ?
KDM5B inhibitor: inactive

What do the screens show for `CN1CCCC2(C1)CN(C)c1ccc(C(=O)NCc3cccs3)cc12` (stereo not drawn)?
SNCA expr inh: 1%[87.6 µM]; KDM5B inhibitor: 35µM*; IP6K1 inhibitor: -5; SNCA viab count: 1%[87.6 µM]

How did Cc1cc(C)n(C(=O)c2cn(C)nc2S(=O)(=O)N2CCN(c3ccc(Cl)cc3)CC2)n1 do in these assays?
KDM5B inhibitor: inactive

Results for CC(C)n1cc(CN2CCCC23CCN(c2ccc(C(F)(F)F)cn2)CC3)cn1 ?
SNCA expr inh: -11%; KDM5B inhibitor: inconclusive; IP6K1 inhibitor: 16; SNCA viab count: -22%

How did Cn1cc(-c2cc(=O)c3ccnc(NCc4ccc5c(c4)OCO5)c3o2)cn1 do in these assays?
SNCA expr inh: 6%[87.6 µM]; KDM5B inhibitor: 32µM*; IP6K1 inhibitor: -16; SNCA viab count: -3%[87.6 µM]

Results for COc1ccc(-c2cc(C(=O)Oc3cccc(C)c3)c3ccccc3n2)cc1 ?
SNCA expr inh: 36%; KDM5B inhibitor: inconclusive; IP6K1 inhibitor: -12; SNCA viab count: 0%

Results for Cc1noc(C)c1-c1cc2c(cc(-c3ccccc3)n2C)c(Nc2ccncn2)n1 ?
SNCA expr inh: -23%[87.6 µM]; KDM5B inhibitor: 35µM*; IP6K1 inhibitor: -8; SNCA viab count: inconclusive

Results for Cc1cccc(CN2CCCC(O)(CNCc3ncccc3C)C2=O)c1 (stereo not drawn) ?
SNCA expr inh: -18%; KDM5B inhibitor: 28µM*; IP6K1 inhibitor: 0; SNCA viab count: -18%

Results for CN(C)CC1(O)CCC2(CCN(C(=O)c3[nH]nc4c3CCc3ccccc3-4)CC2)CC1 ?
SNCA expr inh: 58%; KDM5B inhibitor: inconclusive; IP6K1 inhibitor: 14; SNCA viab count: -11%
